Structures are written as SMILES. Activity calls are given as the source filed them. Rule as the data show it: active = inhibition above about 42%; inactive = the rest.

In the assay the target is Nuclear receptor subfamily 5 group A member 2 (Homo sapiens) (UniProt O00482). Put plainly: NR5A2 activity suppression in reporter cells – cell-based, luminescence, confirmation (AID 651613).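 Also: HEK293T cells co-transfected with LRH-1 and StAR promoter luciferase reporter; 0% = vehicle wells and 100% = parental cells lacking receptor.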 Particulars: cell-based LRH-1 luciferase reporter, inverse agonism; at 3.6 µM; hits give high values. On the technique in general: Reporter assays use an easily measured gene product as a stand-in for the process of interest.
Nuclear receptor subfamily 5 group A member 2 (Homo sapiens), sequence (O00482 whole entry, looked up): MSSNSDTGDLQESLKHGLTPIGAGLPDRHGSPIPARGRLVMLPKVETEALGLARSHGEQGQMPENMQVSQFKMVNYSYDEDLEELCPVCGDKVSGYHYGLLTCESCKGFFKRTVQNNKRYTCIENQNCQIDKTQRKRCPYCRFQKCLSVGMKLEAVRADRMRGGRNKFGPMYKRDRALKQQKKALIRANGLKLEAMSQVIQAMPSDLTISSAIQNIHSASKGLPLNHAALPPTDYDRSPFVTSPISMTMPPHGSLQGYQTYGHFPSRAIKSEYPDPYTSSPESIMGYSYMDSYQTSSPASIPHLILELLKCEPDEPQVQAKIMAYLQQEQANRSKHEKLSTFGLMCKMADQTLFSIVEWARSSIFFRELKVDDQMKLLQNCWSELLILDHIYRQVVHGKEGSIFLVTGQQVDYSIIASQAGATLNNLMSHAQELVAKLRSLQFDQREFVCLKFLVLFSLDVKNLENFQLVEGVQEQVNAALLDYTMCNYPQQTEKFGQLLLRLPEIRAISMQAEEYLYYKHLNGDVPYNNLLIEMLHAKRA
Turning to `CC(=O)O[C@H]1C[C@@H]2OC3C=C(C)CCC3(C)[C@@]1(C)[C@@]21CO1` (stereo partly specified), the inhibition (commonly the relative decrease from the control value, in per cent) was 109% (active).

On to `C[C@@H]1C[C@@H]([C@H](O)CC2CC(=O)NC(=O)C2)C(=O)[C@@H](C)C1`, for which the inhibition is 109% (active).

For the compound `CC(=O)OC1CC(OC2C(O)CC(OC3C(O)CC(OC4CCC5(C)C(CCC6C5CCC5(C)C(C7=CC(=O)OC7)CCC65O)C4)OC3C)OC2C)OC(C)C1OC1OC(CO)C(O)C(O)C1O` (stereo unspecified), the inhibition was 109% (active).

As to `COC1=C(C)C(=O)C2=C(C1=O)C(CO)N1C(C#N)C3CC4C(C1C2N1CCOC41)N3C` (stereo unspecified), the inhibition is 106% (active).

Take `C[C@@H]1O[C@@H](O[C@@H]2C=C3CC[C@@H]4C(CC[C@]5(C)[C@@H](c6ccc(=O)oc6)CC[C@]45O)[C@@]3(C)CC2)[C@H](O)[C@H](O)[C@H]1O` (stereo partly specified): the inhibition was 111% (active).

On to `COC1C(O)C(C)OC(OC2CCC3(C)C(CCC4C3C(O)CC3(C)C(C5=CC(=O)OC5)CCC43O)C2)C1O` (stereo unspecified), for which the inhibition is 110% (active).

Values taken from PubChem BioAssay.
